Activity calls are given as the source filed them. Unless noted, how the calls were made is not given here.
Assays:
[1] = resazurin metabolic signal in HepG2 cells – cell-based, resazurin fluorescence, 24 h, PK04 Diversity Set, profiling panel (AID 1172); settings: HepG2 viability, higher = more signal
[2] = budding yeast growth changes without added modifier – OD600, strain BY4716, 24 h, basal condition, primary screen (AID 1173); settings: S. cerevisiae BY4716 growth, OD600, 24 h; higher = more signal, called active from +8 up or from −8 down
[3] = viability profiling in MM1S myeloma cells – cell-based, resazurin fluorescence, basal, 24 h, PK04 Diversity Set, profiling panel (AID 1174); settings: higher = more signal, called active from +8 up or from −8 down;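 further: MM1S multiple myeloma cell line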
[4] = molecular target: Dihydroorotate dehydrogenase (quinone), mitochondrial (Plasmodium falciparum (isolate 3D7)) (UniProt Q08210); assay: inhibition of P. falciparum DHODH – biochemical, C-terminal His tag, absorbance 600 nm, primary screen (AID 1175); settings: PfDHODH enzyme, DCIP absorbance 600 nm; higher = more signal, called active from +8 up or from −8 down;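 further: recombinant parasite enzyme with a five histidine tag at its C terminus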
Dihydroorotate dehydrogenase (quinone), mitochondrial (Plasmodium falciparum (isolate 3D7)), sequence (Q08210 whole entry, looked up): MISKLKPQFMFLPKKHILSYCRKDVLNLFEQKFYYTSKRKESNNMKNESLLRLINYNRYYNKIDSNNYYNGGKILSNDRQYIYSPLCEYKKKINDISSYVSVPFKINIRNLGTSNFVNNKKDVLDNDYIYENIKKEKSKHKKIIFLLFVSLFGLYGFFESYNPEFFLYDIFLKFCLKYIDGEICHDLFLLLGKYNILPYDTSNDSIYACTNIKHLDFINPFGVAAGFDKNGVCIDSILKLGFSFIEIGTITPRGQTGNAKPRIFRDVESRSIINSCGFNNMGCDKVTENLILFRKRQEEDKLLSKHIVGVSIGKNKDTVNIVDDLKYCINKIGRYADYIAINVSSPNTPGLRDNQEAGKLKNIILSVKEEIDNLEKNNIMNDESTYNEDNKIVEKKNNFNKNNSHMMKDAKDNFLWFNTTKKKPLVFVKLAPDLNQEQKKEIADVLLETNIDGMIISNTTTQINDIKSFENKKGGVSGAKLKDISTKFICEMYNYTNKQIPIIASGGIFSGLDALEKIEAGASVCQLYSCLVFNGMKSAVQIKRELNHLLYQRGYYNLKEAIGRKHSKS

[5] = growth modulation of vineyard yeast isolate – strain RM11-1a, OD600, basal, 24 h, primary screen (AID 1177);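 further: cultures grown under basal conditions with no added stressor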; settings: S. cerevisiae RM11-1a growth, OD600, 24 h; higher = more signal, called active from +8 up or from −8 down
[6] = growth of efflux-deficient E. coli DRC39 – strain DRC39, OD650, 24 h, E. coli filamentation inducers, primary screen (AID 1178);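 further: growth measured as culture turbidity by optical density at 650 nm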; settings: E. coli DRC39 acrAB, higher = more signal, called active from +8 up or from −8 down
[7] = growth of efflux-deficient E. coli DRC39 – strain DRC39, OD650, 48 h, E. coli filamentation inducers, primary screen (AID 1179);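 further: screen aims at cell division blockers that make cells filament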; settings: E. coli DRC39 delta-acrAB growth, higher = more signal, called active from +8 up or from −8 down
[8] = viability profiling in RPMI8226 myeloma cells – cell-based, resazurin fluorescence, basal, 24 h, PK04 Diversity Set, profiling panel (AID 1180); settings: higher = more signal;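 further: RPMI8826 multiple myeloma cell line at 5000 cells per well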
[9] = molecular target: E3 ubiquitin-protein ligase XIAP (Homo sapiens) (UniProt P98170); assay: small molecules binding XIAP protein – biophysical, small-molecule microarray, fluorescence 635 nm, primary screen (AID 1181); settings: higher = more signal;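 further: score merges 667 nm emission and signal to noise over triplicate slides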
E3 ubiquitin-protein ligase XIAP (Homo sapiens), sequence (P98170 whole entry, looked up, the tested form may be a part): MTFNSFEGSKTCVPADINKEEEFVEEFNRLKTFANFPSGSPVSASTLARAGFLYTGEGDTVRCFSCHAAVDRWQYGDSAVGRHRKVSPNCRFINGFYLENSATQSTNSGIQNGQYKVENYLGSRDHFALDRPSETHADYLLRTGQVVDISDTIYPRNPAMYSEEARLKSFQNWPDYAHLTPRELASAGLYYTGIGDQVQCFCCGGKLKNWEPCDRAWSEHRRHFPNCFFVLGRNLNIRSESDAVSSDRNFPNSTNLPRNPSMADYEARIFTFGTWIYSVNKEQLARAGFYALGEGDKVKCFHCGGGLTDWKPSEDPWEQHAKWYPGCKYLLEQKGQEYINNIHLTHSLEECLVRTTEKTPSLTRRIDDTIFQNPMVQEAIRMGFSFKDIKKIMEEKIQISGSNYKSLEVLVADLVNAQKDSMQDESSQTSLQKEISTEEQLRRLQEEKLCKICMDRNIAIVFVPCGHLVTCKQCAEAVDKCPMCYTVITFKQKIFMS

[10] = tested on: XIP peptide (Xip251-270) binding; assay: XIP fragment 251-270 binding compounds – biochemical, small-molecule microarray, fluorescence 635/667 nm, 0.1 µg/mL protein, primary screen (AID 1182); settings: fluorescent protein binding, 635 nm, higher = more signal, called active from +8 up or from −8 down
XIP peptide (Xip251-270) = assay: compounds binding XIP fragment 251-270 – biochemical, small-molecule microarray, fluorescence 635/667 nm, 0.5 µg/mL protein, primary screen (AID 1183); settings: fluorescence 635 nm, higher = more signal
[11] = blood-stage malaria parasite viability loss – strain 3D7, DAPI fluorescence, 100 nL, primary screen (AID 1184);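 further: parasites grown inside human red blood cells in medium with human serum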; settings: P. falciparum 3D7 growth, 3 d, higher = more signal
[12] = molecular target: Homeobox protein Hox-A13 (Mus musculus) (UniProt Q62424); assay: disruptors of Hoxa13 oligonucleotide interaction – biochemical, fluorescence polarization, labeled oligonucleotide, primary screen (AID 1185); settings: Hoxa13:DNA binding, 15 min, higher = more signal, called active from +8 up or from −8 down
Homeobox protein Hox-A13 (Mus musculus), sequence (Q62424 whole entry, looked up): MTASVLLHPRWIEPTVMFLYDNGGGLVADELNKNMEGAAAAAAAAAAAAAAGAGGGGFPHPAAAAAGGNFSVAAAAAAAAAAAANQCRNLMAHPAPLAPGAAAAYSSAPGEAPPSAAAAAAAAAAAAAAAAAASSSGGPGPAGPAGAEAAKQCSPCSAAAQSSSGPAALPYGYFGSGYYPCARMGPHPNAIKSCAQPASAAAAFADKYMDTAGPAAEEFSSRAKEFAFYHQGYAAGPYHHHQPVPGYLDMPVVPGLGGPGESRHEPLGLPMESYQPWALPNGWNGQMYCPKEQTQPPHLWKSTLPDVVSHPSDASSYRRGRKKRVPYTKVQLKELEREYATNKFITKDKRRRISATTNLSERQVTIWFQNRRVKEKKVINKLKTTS

[13] = blockers of DNA damage checkpoint Chk1 activation – imaging, HeLa, hydroxyurea, phospho-Chk1 antibody, percent positive cells, primary screen (AID 1186); settings: hydroxyurea-induced phospho-Chk1 immunofluorescence imaging, higher = more signal
[14] = blockers of DNA damage checkpoint Chk1 activation – imaging, HeLa, hydroxyurea, phospho-Chk1 nuclear intensity, primary screen (AID 1187); settings: hydroxyurea-induced phospho-Chk1 immunofluorescence imaging, higher = more signal

| SMILES | z-score [1] | z-score [2] | z-score [3] | composite z-score [4] | z-score [5] | z-score [6] | z-score [7] | z-score [8] | composite z-score [9] | composite z-score [10] | composite z-score (XIP peptide (Xip251-270)) | z-score [11] | z-score [12] | z-score [13] | z-score [14] |
| --- | --- | --- | --- | --- | --- | --- | --- | --- | --- | --- | --- | --- | --- | --- | --- |
| C=CC[C@@]12N=C(c3ccc(OCCCO)cc3)O[C@@H]1c1ccccc1CN(Cc1ccccc1)C2=O | -0.806 | -0.251 (inactive) | -3.75 (inactive) | 1.27 (inactive) | 1.77 (inactive) | 1.4 (inactive) | 0.485 (inactive) | -3.21 | -0.0473 | 1.54 (inactive) | 0.78 | -2.61 | -1.94 (inactive) | -0.367 (inactive) | 0.0207 (inactive) |
| COCCOC(=O)N1C(=O)[C@@]2(c3cc(C#CC4(O)CCCCCC4)ccc31)[C@H](C(=O)N1CCCCCCC1)[C@H]1C(=O)O[C@H](c3ccccc3)[C@H](c3ccccc3)N1[C@@H]2c1ccc(O)cc1 | 0.1 | -0.975 (inactive) | 1.57 (inactive) | 0.0505 (inactive) | 0.322 (inactive) | 0.286 (inactive) | 0.264 (inactive) | 0.868 | 0.154 | 0.888 (inactive) | 0.683 | -2.19 | 3.51 (inactive) | -0.169 (inactive) | 0.085 (inactive) |
| C=C(/C(=C/C[C@@H](OC(=O)c1ccncc1)c1ccc(CO)o1)c1cnc2ccccc2c1)C(C)C | 0.0389 | -2.58 (inactive) | 0.558 (inactive) | -6.53 (inactive) | -0.475 (inactive) | 1.4 (inactive) | 0.811 (inactive) | 1.17 | 0.374 | 1.11 (inactive) | 0.766 | -0.599 | -4.89 (inactive) | -0.33 (inactive) | -0.232 (inactive) |
| C[C@H]1NC(=O)[C@@H](C)NC(=O)[C@@]23C(=O)N[C@@H](Cc4ccccc4)C2[C@H](C)[C@@]2(C)O[C@H]2C3/C=C/C/C=C\CNC1=O (stereo not given in full) | 0.0975 | -0.811 (inactive) | 1.02 (inactive) | 0.254 (inactive) | 0.776 (inactive) | 2.33 (inactive) | 1.58 (inactive) | 1.02 | -0.198 | 0.378 (inactive) | -0.166 | -0.428 | -3.98 (inactive) | -0.318 (inactive) | 0.412 (inactive) |
| COc1ccc(CCNC(=O)[C@@]2(c3ccc([N+](=O)[O-])cc3)CC(=O)N(C(C)C)[C@@H]2c2ccc(CO)cc2)cc1 | 0.483 | -1.12 (inactive) | 1.56 (inactive) | -0.704 (inactive) | -1.28 (inactive) | 0.793 (inactive) | 0.479 (inactive) | 1.19 | -0.154 | 1.25 (inactive) | -0.904 | -0.303 | -3.03 (inactive) | -0.322 (inactive) | -0.0259 (inactive) |
| COCCOC(=O)N1C(=O)[C@@]2(c3cc(C#CCNC(N)=O)ccc31)[C@H](c1ccc(OCCO)cc1)N1[C@H](c3ccccc3)[C@H](c3ccccc3)OC(=O)[C@H]1[C@@H]2C(=O)N1CCCCCCC1 | 0.377 | 1.52 (inactive) | 1.2 (inactive) | 0.0238 (inactive) | 2 (inactive) | -0.132 (inactive) | 0.538 (inactive) | 1.41 | -0.0559 | 0.067 (inactive) | -0.26 | -2.1 | -11.3 (active) | 0.174 (inactive) | 0.272 (inactive) |
| CC/C=C/C(=O)N(C[C@@H]1CCCO1)[C@@H]1CC(C(=O)NCCO)=C[C@H](Oc2c(I)cc(CO)cc2OC)[C@H]1O | 1.42 | -2.91 (inactive) | 1.08 (inactive) | -0.288 (inactive) | -2.02 (inactive) | 2.39 (inactive) | 1.03 (inactive) | 0.209 | -0.117 | 0.969 (inactive) | -0.769 | -1.03 | -5.37 (inactive) | 1 (inactive) | 1.11 (inactive) |
| O=C1O[C@@H](c2ccccc2)[C@@H](c2ccccc2)N2[C@@H](c3ccccc3OCCO)[C@]3(C(=O)Nc4ccc(C#CC5=CCCCC5)cc43)[C@@H](C(=O)O)[C@H]12 | 0.172 | -0.5 (inactive) | -2.81 (inactive) | -4.84 (inactive) | 3.46 (inactive) | 0.175 (inactive) | 0.45 (inactive) | -5.59 | 0.105 | 0.364 (inactive) | 0.305 | -0.662 | -3.14 (inactive) | -0.379 (inactive) | -0.318 (inactive) |
| COC(=O)C[C@H]1O[C@]2(C(=O)N(C)c3ccccc32)[C@@H](C)[C@@H]1[Si](C)(C)c1ccc(OC)cc1 | -0.0652 | -4.08 (inactive) | 0.504 (inactive) | 0.939 (inactive) | -1.41 (inactive) | 2.5 (inactive) | 0.871 (inactive) | 0.452 | 0.0942 | -0.539 (inactive) | 0.414 | -2.41 | -6.13 (inactive) | 0.463 (inactive) | 0.688 (inactive) |
| C=CCC1=C[C@H]2[C@H]([C@@H]3C=C[C@]2(CC=C)C(=O)[C@]32CO2)[C@@]2(CO2)C1=O | 0.177 | -15.3 (active) | -1.92 (inactive) | -0.491 (inactive) | -0.763 (inactive) | 2.57 (inactive) | 1.51 (inactive) | -1.12 | 0.147 | 1.7 (inactive) | -0.489 | -0.0419 | -1.29 (inactive) | -0.556 (inactive) | -0.606 (inactive) |
| [N-]=[N+]=Nc1ccccc1C[C@@]1(C(=O)N2CCOCC2)N=C(c2ccc(OCCCO)cc2)O[C@@H]1c1ccccc1N=[N+]=[N-] | -0.133 | -2.54 (inactive) | -1.93 (inactive) | -0.489 (inactive) | 0.0278 (inactive) | 1.08 (inactive) | 0.115 (inactive) | -3.91 | -0.256 | 0.49 (inactive) | 0.348 | -2.28 | -5.16 (inactive) | -1.03 (inactive) | -1.06 (inactive) |

Source: PubChem BioAssay
